Growth data for 6 compounds are collected here from PubChem BioAssay (NCI).

SMILES strings stand for the structures. About 83,000 compounds went through this panel and 20% of them were active in at least one assay; those are over-represented in the sample as a whole.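 Testing used 96-well plates and a 48-hour single-concentration exposure. Example: -40 means 40% of the starting cells died.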 Unmarked numbers belong to inactive results. Calls of active or inactive are those of the source. The calls were made as follows: active = growth percent below 10; inactive = the rest.

This experiment deals with MDA-MB-468 breast. Nature of the experiment: NCI-60 one-dose screen, 48 h (100 = growth as untreated, 0 = no growth, -100 = all killed). Conditions: 10 µM unless noted.
As to `CC1CN(CC(O)c2ccc(Br)cc2)CCO1` (stereo unspecified), the growth was 115%.
For the compound `c1cc(N2CCCC2)c2nc(-c3[nH]ncc3Nc3ncnc4[nH]ccc34)[nH]c2c1`, the growth is -76.2% (active).
For `O=C1OCC2=C1C(c1cccc(Cl)c1)c1cc3c(cc1N2CCO)OCCO3` (stereo unspecified), the growth was 9.02% (active).
Turning to `N#Cc1cc(-c2nc3ccccc3s2)c(=O)n(NS(=O)(=O)c2ccc(Cl)cc2)c1N`, the growth is 99.6%.
The result for `C/C(Cc1ccc(Cl)cc1)=C(\c1ccc(OCCN2CCCCCC2)cc1)c1ccc(OC(=O)Cc2ccccc2)cc1` reads 69%.
The result for `COc1ccc(C(=O)NC(=O)Nc2ccc3c(c2)NC(=O)/C3=C\c2[nH]c(C)c(CCC(=O)O)c2C)c(F)c1` reads 59.7%.
